Experiments:
Test in all cases: PBM binding z-score (relative to random genomic background probes); higher = stronger binding; sequences stand for … in GC…GCGATTGACAGCGTAGAATGAAGG
[1] = system: FXR:RXRa (NR concentration 270 nM, RXRa partner concentration 90 nM)
Summary of the method: (§1)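 Probes were double-stranded and carried 34-nt variable regions with direct-repeat seeds, single-nucleotide variants, half-site ablations and random human genomic background sequences, printed on custom Agilent 4×180K protein-binding microarrays. Arrays were incubated 1 h with ligand-free nuclear receptor dimers in PBS pH 7.4, 2% milk, 0.02% Triton X-100, 1 mM DTT, 0.2 mg/mL BSA and 0.4 mg/ml salmon testes DNA. Antibodies against each partner (one per run) detected binding, and scanned fluorescence was regression-normalized. Binding z-scores use the random background probes as reference.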

[2] = system: LXRa:RXRa (NR concentration 270 nM, RXRa partner concentration 90 nM)
Summary of the method: as §1

[3] = system: LXRa homodimer (NR concentration 270 nM)
Summary of the method: as §1

[4] = system: LXRb:RXRa (NR concentration 270 nM, RXRa partner concentration 90 nM)
Summary of the method: as §1

[5] = system: LXRb homodimer (NR concentration 270 nM)
Summary of the method: as §1

[6] = system: PPARa:RXRa (NR concentration 270 nM, RXRa partner concentration 90 nM)
Summary of the method: as §1

[7] = system: PPARg:RXRa (NR concentration 180 nM, RXRa partner concentration 90 nM)
Summary of the method: as §1

[8] = system: PPARg:RXRa 270nM:90nM, anti-RXR (NR concentration 270 nM, RXRa partner concentration 90 nM)
Summary of the method: as §1

[9] = system: PPARg:RXRa 30nM:10nM, anti-RXR (NR concentration 30 nM, RXRa partner concentration 10 nM)
Summary of the method: as §1

[10] = system: PPARg:RXRa 90nM:30nM, anti-RXR (NR concentration 90 nM, RXRa partner concentration 30 nM)
Summary of the method: as §1

[11] = system: PPARg:RXRa DBDmut IVT, anti-RXR (DBD mutation: RXRa K156A/R161A, NR concentration 270 nM, RXRa partner concentration 90 nM)
Summary of the method: as §1

[12] = system: PPARg:RXRa IVT, anti-PPARg (NR concentration 270 nM, RXRa partner concentration 90 nM)
Summary of the method: as §1

[13] = system: PPARg DBDmut:RXRa IVT, anti-PPARg (DBD mutation: PPARg1 K132A/R137A, NR concentration 270 nM, RXRa partner concentration 90 nM)
Summary of the method: as §1

[14] = system: PPARg DBDmut IVT, anti-PPARg (DBD mutation: PPARg1 K132A/R137A, NR concentration 270 nM)
Summary of the method: as §1

[15] = system: PPARg homodimer (NR concentration 180 nM)
Summary of the method: as §1

[16] = system: PXR:RXRa (NR concentration 270 nM, RXRa partner concentration 90 nM)
Summary of the method: as §1

[17] = system: PXR homodimer (NR concentration 270 nM)
Summary of the method: as §1

[18] = system: RARa:RXR (NR concentration 270 nM, RXRa partner concentration 90 nM)
Summary of the method: as §1

[19] = system: RARa homodimer (NR concentration 270 nM)
Summary of the method: as §1

[20] = system: RARb:RXRa (NR concentration 270 nM, RXRa partner concentration 90 nM)
Summary of the method: as §1

Sequence | PBM binding z-score [1] | PBM binding z-score [2] | PBM binding z-score [3] | PBM binding z-score [4] | PBM binding z-score [5] | PBM binding z-score [6] | PBM binding z-score [7] | PBM binding z-score [8] | PBM binding z-score [9] | PBM binding z-score [10] | PBM binding z-score [11] | PBM binding z-score [12] | PBM binding z-score [13] | PBM binding z-score [14] | PBM binding z-score [15] | PBM binding z-score [16] | PBM binding z-score [17] | PBM binding z-score [18] | PBM binding z-score [19] | PBM binding z-score [20]
TAGCCTAGGTCAGATCGGGCTAGTATACGCTATA | 1.81 | 1.03 | -0.52 | 0.639 | -0.577 | 1.73 | 0.628 | 0.874 | -0.237 | 0.393 | 0.118 | 1.07 | -0.407 | -0.708 | 0.037 | 0.63 | -0.428 | 1.5 | -0.679 | 2.78
CGAACGAGGGCATGAGTTGATTGCAAATGCCGAT | 0.319 | 0.271 | -0.529 | -0.0625 | -0.873 | 1.14 | 1.26 | 1.58 | 0.205 | 1.08 | 2.89 | 1.87 | -0.365 | -0.273 | 0.304 | 0.676 | 0.4 | 0.51 | -0.117 | 1.96
GTACAAAGGTGAATAGGTCGTTGATGAGTAGGCG | 2.27 | 2.19 | 0.326 | 1.78 | -0.0357 | 4.09 | 4.55 | 4.78 | 2.17 | 4.03 | 2.92 | 4.14 | 1.72 | 0.526 | 2.64 | 2.15 | 0.501 | 3.42 | 1.23 | 3.49
ACTCGGAGGACAAAGGTCAGAGCGACGCCAGTGA | 4.14 | 4.3 | 1.14 | 3.61 | 0.216 | 4.97 | 7.85 | 6.9 | 5.06 | 7.27 | 0.874 | 3.53 | -0.107 | -0.757 | 3.73 | 4.04 | 0.438 | 4.89 | 0.829 | 4.57
TCTATGAGTTGATTAGGGCAACCGAAACAGCGGA | 0.319 | 0.351 | -0.0686 | 0.151 | -0.328 | 1.07 | 0.39 | 1.31 | 2.32 | 1.65 | 1.35 | 1.19 | -0.00987 | -0.582 | -0.0125 | 0.279 | -0.195 | 0.487 | -0.0986 | 0.711
CAAACTATGTCACCGGAAGGTCAAAGTCCGCATG | 3.73 | 3.78 | 4.13 | 3.89 | 1.52 | 4.37 | 3.69 | 4.08 | 1.4 | 2.98 | 5.08 | 5.25 | 0.711 | 1.64 | 3.93 | 4.29 | 2.1 | 4.93 | 2.43 | 3.7
ATCTCTAGTTAACCAAGTTCAGTGAATGCCGAAC | 0.219 | 1.08 | 1.32 | 0.741 | 0.807 | 0.492 | -0.088 | 0.244 | 0.153 | 0.13 | -0.131 | 0.461 | 0.59 | 1.22 | 1 | 2.1 | 3 | 0.723 | 1.21 | 0.932
CCGAGTAGGTTATGGGGCATTCAGGCAACGGTGA | 0.255 | 0.351 | -0.0528 | 0.508 | -0.322 | 2.11 | 3.48 | 4.31 | 2.03 | 3.91 | 3.19 | 3.21 | -0.378 | 0.039 | 0.874 | -0.0382 | 0.0489 | 0.571 | 0.139 | 0.99
TAGCCTAGGTCTGATCGGGCCAGTATACGCTATA | -0.28 | -0.943 | -0.639 | -0.94 | -1.01 | -0.144 | 0.0558 | -0.669 | -0.329 | -0.45 | -0.797 | -0.522 | -0.763 | -0.994 | -0.906 | -0.673 | -1.05 | -0.33 | -1.47 | -0.362
TCTTGTACATCAATAGAGGTTAAGAAAGTGCGCT | 0.725 | 3.49 | 0.473 | 1.79 | 0.532 | 1.82 | 0.201 | 1.72 | 3.01 | 2.08 | 1.8 | 1.66 | 1.53 | 1.13 | 0.454 | 2.94 | 0.485 | 1.98 | 0.123 | 1.08
CCGAGTAGGTTATCGGGCATTCAGGCAACGGTGA | 0.12 | 0.322 | 0.154 | -0.0205 | -0.739 | 1.32 | 1.8 | 2.7 | 0.915 | 1.54 | 2.93 | 2.72 | -1.04 | -1.21 | 0.257 | -0.121 | -0.43 | 0.241 | 0.0766 | 0.742
TCTATGAGTTGAAGGGCAACCGACGAGTCCGTTT | 0.419 | 0.7 | -0.373 | 0.405 | -0.437 | 1.2 | 0.607 | 1.51 | 2.54 | 2.22 | 1.46 | 0.477 | -0.166 | 0.0578 | -0.142 | 0.853 | 0.0161 | 0.674 | -0.22 | 1.37
TTACGAAGGTGAGCTGAGGTCGTTGATCCAACTC | 2.65 | 1.46 | -0.333 | 0.8 | -0.914 | 1.52 | 0.0154 | 0.637 | -0.115 | 0.0816 | 0.758 | 1.28 | -0.294 | -0.134 | 0.215 | 5.29 | 0.95 | 1.56 | -0.794 | 1.79
CTCGAAAGGTCGGTTGAGGTGAGTATGCGGATAA | 2.51 | 1.72 | -0.105 | 1.27 | -0.0928 | 2.67 | 0.178 | 1.24 | 0.131 | 0.771 | 0.239 | 1.05 | -0.43 | 0.0422 | 1.08 | 2.93 | 0.0767 | 2.11 | 0.202 | 3.01

From the supplement of paper PMC6555819
